# Compound activity: PubChem BioAssay, National Center for Advancing Translational Sciences (NCATS)
# Lassa entry = Lassa virus entry inhibition; actives 4.1% (n = 18,000); Lassa virus pseudotyped entry inhibition, cell-based qHTS; Potency, µM (series often up to 49.2 µM), inactives show top-dose activity change, negative = inhibition, actives largely listed as inhibitors; AID 720533
# MARV entry inh = Marburg virus entry inhibition; Marburg virus pseudotype entry/binding inhibition, cell-based; Potency, µM (highest dose often 49.2 µM), without a hit: at the highest dose activity change, negative = inhibition, hits mostly inhibitors; actives 6.5% (n = 18,000); AID 720532
# Active calls of the source: *; ? = inconclusive; / = not tested or not shown; ! = not confirmed by another sample; [ ] = dose if it differs, or a comment. A selection: hits, their analogues and other compounds. The true share with any hit is near 8%. The call rests on the fitted dose curve; tested in HEK293 cells. On the % scale 0 is the no-effect control and ±100 the full control effect; potency means the concentration at half of the fitted maximal effect.
SMILES,Lassa entry,MARV entry inh
CCN(CC)CCO[C@H]1CC[C@@]2(C)C(=CC[C@@H]3[C@@H]2CC[C@]2(C)C(=O)CC[C@@H]32)C1,9.4%,-7.2%
Nc1ccc(O)cc1,44.7µM*,50.1µM*
CC(C)=CCN1C(=O)C2(CC(C)=C[C@@H](C)O2)c2c(Br)cccc21 (some centres not stated),-12.8%[8.59 µM],11.3%[8.59 µM]
COc1ccc(COC(=O)NN=C2C[C@@H](O)[C@@H](O)[C@@H]3[C@H]4C(=O)N(Cc5ccc6c(c5)OCO6)C(=O)[C@@H]4CC[C@H]23)cc1,/,4.1%[8.59 µM]
CCOC(=O)[C@H](CS)NCCN[C@@H](CS)C(=O)OCC,?,-18.2%
c1ccc(-c2csc(-c3nc4ccccc4[nH]3)n2)cc1,?,7.3%
CCOc1ccc(-c2nc3ccc(-c4nc5ccc(N6CCN(C)CC6)cc5[nH]4)cc3[nH]2)cc1,?,10µM*
OC[C@H]1O[C@H](c2ccccc2)C=C[C@H]1OCc1cccc(Br)c1,-18.8%[8.59 µM],-11.4%[8.59 µM]
COc1ccc(COC(=O)NN=C2C[C@@H](O)[C@@H](O)[C@@H]3[C@H]4C(=O)N(C[C@@H]5CCCO5)C(=O)[C@@H]4CC[C@H]23)cc1,0.596µM*,?
COC(=O)CC=C[C@@H](C)[C@H](O)c1ccccc1Br,-19.4%[8.59 µM],-21.6%[8.59 µM]
C=C(C)C(=O)OC[C@H]1CN2[C@H](c3ccc(Br)cc3)[C@H](C)CC[C@H]2C(=O)O1,-6.4%[8.59 µM],?
COC[C@@H](OC(C)=O)[C@H]1OCc2ccccc2[C@@H]1C=Cc1ccccc1,10.7%[8.59 µM],14.2%[8.59 µM]
CN1CCC(=C2c3ccccc3CC(=O)c3sccc32)CC1,?,7.08µM*!
CN1[C@@H]2CC[C@H]1CC(OC(c1ccc(F)cc1)c1ccc(F)cc1)C2 (some centres not stated),14.1µM*,7.94µM*
COCCCC/C(=N\OCCN)c1ccc(C(F)(F)F)cc1,-17.1%,14.1µM*
O=[S+]1([O-])C[C@@H](N2CC[C@@H](O)C2)[C@@H](COCc2ccccc2)N1,5.6%,23.2%
CN(CCc1ccc(Cl)c(Cl)c1)C[C@@H](O)COc1ccc(NS(C)(=O)=O)cc1,-21.3%,14.1µM*
COC[C@@H](OC(C)=O)[C@H]1OCc2ccccc2[C@H]1C=Cc1ccccc1,-3.7%[8.59 µM],1.3%[8.59 µM]
Cc1ccc(CN2CC(N3CCN(C(=O)c4ccco4)CC3)CS2(=O)=O)cc1 (configuration not stated),12.5%,26.7%
Cc1c(O)cccc1C(=O)N[C@@H](CSc1ccccc1)[C@H](O)CN1C[C@H]2CCCC[C@H]2C[C@H]1C(=O)NC(C)(C)C,28.2µM*,11.2µM*
Cc1c(C(=O)NCC2(N3CCCCC3)CCCC2)cnn1-c1nccc(-c2ccccc2F)n1,-9.0%,-17.8%
C[C@@H]1[C@@H]2Cc3ccc(O)cc3[C@@]1(C)CCN2CC1CC1,-8.7%,-13.6%
COc1cc2c3cc1Oc1c(OC)c(OC)cc4c1C(Cc1cccc(c1)Oc1ccc(c(O)c1)CC3N(C)CC2)N(C)CC4 (configuration not stated),-4.3%,-5.2%
N#Cc1cccc(Nc2nccc(-c3cnn4ncccc34)n2)c1,/,0.025µM*
CCN1C(=NCCCOC(C)C)N[C@H](c2ccccc2)[C@H](C(=O)OC)[C@H]1C,32.6%[8.59 µM],0.1%[8.59 µM]
SMILES,Lassa entry,MARV entry inh
COCCN1C(=O)CC[C@@]23C1=NC(C(=O)OC)=C(C(=O)OC)[C@@H]2N(CC=C(C)C)c1ccccc13,-9.2%[8.59 µM],-13.6%[8.59 µM]
O=C(OC[C@H]1O[C@](O)(COC(=O)c2cccnc2)[C@@H](OC(=O)c2cccnc2)[C@@H]1OC(=O)c1cccnc1)c1cccnc1,-8.4%,3.0%
Cn1cc(CNC2CCN(c3cccc(NC(=O)c4cccnc4)c3)CC2)cn1,-6.4%,-17.0%
COC(=O)c1ccc(CN2C(=O)[C@@]3(CC(C)=CC[C@@H](COc4ccccc4)O3)c3ccccc32)cc1,-19.6%[8.59 µM],9.2%[8.59 µM]
OCCc1ccccc1,-5.0%,5.4%
CCC(=O)N[C@@H]1c2ccccc2C2(CCN(Cc3ccccn3)CC2)[C@H]1OC,-3.8%,9.1%
COC(=O)NC(C=Cc1ccccc1)C(C(C)=O)C(=O)OC (configuration not stated),-11.1%[8.59 µM],?
CC(=O)C1CC2C=CCOP(=O)(O2)O1 (configuration not stated),2.5%,?
Clc1ccc2c(c1)CCc1cccnc1C2=C1CCNCC1,25.1µM*,10µM*
CC=COC(=O)N[C@@H](c1ccccc1)[C@]1(C(=O)OCC)CCCC1=O,8.9%[8.59 µM],2.3%[8.59 µM]
CC(C)NC[C@H](O)COc1cccc2ccccc12,-7.5%,15.8µM*!
C[C@@H]1[C@@H](c2ccccc2)Oc2c(Cl)cccc2S(=O)(=O)N1Cc1ccc(F)cc1,6.7%,?
O=C(NCCCN1CCCCCC1)[C@@H](c1ccccc1)C1CCCCC1,?,12.6µM*
COc1ccc2c(c1)OC/C(=C\c1ccc(OC)c(O)c1)C2=O,-16.6%,12.6µM*
C(#CCN1CCCC1)CN1CCCC1,?,8.91µM*
O=C(c1cccs1)N1C[C@H](O)[C@H](n2cc(C3CC3)nn2)C[C@@H]1c1ccccc1,-17.2%,-7.4%
O=C(c1cccs1)N1C[C@H](O)[C@H](n2cc(C3CC3)nn2)C[C@@H]1c1ccc(Cl)cc1,/,21.5%
C[C@H]1CC[C@H]2C(=O)N(Cc3ccccc3)C[C@@H](O)CN2[C@H]1c1cccc(Br)c1,/,10.3%[8.59 µM]
CCCCCCCC(=O)CC[C@@H]1[C@@H](C/C=C\CCCC(=O)OC(C)C)[C@@H](O)C[C@H]1O,15.8µM*,?
CC(C)NC[C@@H](O)COc1cccc2ccccc12,-12.9%,?
CCC1OC(=O)C(C)[C@@H](O[C@H]2C[C@@](C)(OC)C(O)C(C)O2)C(C)[C@@H](O[C@@H]2OC(C)CC(N(C)C)C2O)[C@@](C)(O)CC(C)C2NC(COCCOC)O[C@H](C2C)[C@@]1(C)O (some centres not stated),-6.7%,-16.2%
Cc1ccc2nc(NCCN)c3ncc(C)n3c2c1,?,7.94µM*
[O-][n+]1ccccc1SSc1cccc[n+]1[O-],3.98µM*,6.31µM*
C#CCN1CC(=O)N(COC(=O)C2C(C=C(C)C)C2(C)C)C1=O (configuration not stated),-6.8%,-5.7%
CCOC(=O)C1(c2ccccc2)CCN(CCC(C#N)(c2ccccc2)c2ccccc2)CC1,7.94µM*,2.51µM*
SMILES,Lassa entry,MARV entry inh
Fc1ccc(Nc2nccc(-c3c(-c4ccc(C(F)(F)F)cc4)nn4ncccc34)n2)cc1F,6.1%,-4.9%
NCCc1ccc(O)cc1,?,11.7%
NC(Cc1ccccc1)C(=O)O (configuration not stated),4.7%,-5.5%
CC1=CC[C@@H](C)O[C@@]2(C1)C(=O)Nc1ccccc12,21.9%[8.59 µM],-8.7%[8.59 µM]
O=C(O)c1ccc(CCN2CCN(CC=Cc3ccc(Cl)cc3)CC2)cc1,0.1%,10.5%
O=C(C1CCCCC1)N1C[C@H](O)[C@H](n2cc(C3CC3)nn2)C[C@@H]1c1ccccc1,2.2%,22.0%
